Assay [1] in a line: qHTS assay for measurement of the activity of small molecule inhibitors on Zika virus induced Caspase-3 activity in human iPSC derived neural progenitor cells (hNPCs) (AID 1224857). Note: nearly all actives have a fitted effect of over 65% in size. The gist of the method:
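Caspase-3/7 induction by a 6-hour ZIKV infection was quantified with a luminescent Caspase-Glo 3/7 reagent incubated 30 minutes at room temperature. Compounds were preincubated with hNPCs for 1 hour; inhibition was calculated against uninfected and infected control wells.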
A general note: Quantitative high-throughput screening tests each substance at several concentrations.

The nature of assay [2]: qHTS assay for measurement of the activity of small molecule inhibitors on Zika virus induced Caspase-3 activity in human astrocytoma cells (AID 1224859). The gist of the method:
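In SNB-19 cells plated at 250 cells/well and grown 16-20 h, compounds were applied 1 h before ZIKV (2 FFU/cell). Six hours later caspase-3/7 luminescence was recorded.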

Assay [3] in a line: qHTS assay to identify small molecule inhibitors of chordoma cells - UCH-2 (AID 1259356). Note: potency is the fitted concentration of half-maximal effect.
Assay [4] can be described thus: P-glycoprotein substrates identified in KB-8-5-11 adenocarcinoma cell line, qHTS therapeutic library screen (AID 1346987). Note: series mostly up to about 44 µM; nearly all actives have a fitted effect of over 65% in size. An outline of the steps:
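KB-8-5-11: colchicine-selected sub-line of KB-3-1 over-expressing P-gp; assay medium lacked colchicine. 72 h drug exposure at 37 degree C, CellTiter-Glo.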

Assay [5] is described as follows: Natriuretic polypeptide receptor (hNpr1) antagonism - Pilot counterscreen GloSensor control cell line (AID 1347045; calls by dose curve; note: potency is the fitted concentration of half-maximal effect). An outline of the steps: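 HEK293 cells carrying the GloSensor cGMP sensor (GIP/pGS-40F) were loaded with 2% GloSensor reagent for 2 h, exposed to compounds for 30 min, and then stimulated with 50 uM sodium nitroprusside for 20 min at room temperature.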
(In general: Counterscreens check selectivity or assay interference.)

The target in assay [6] is Atrial natriuretic peptide receptor 1 (Homo sapiens) (UniProt P16066). Put plainly: Natriuretic polypeptide receptor (hNpr1) antagonism - Pilot screen (AID 1347049; calls by dose curve;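 note: agonist-evoked cGMP luminescence read 20 min after hNppA addition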; note: potency is the fitted concentration of half-maximal effect). The gist of the method:
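Readout is cGMP-driven firefly luciferase luminescence in HEK293 cells carrying hNpr1 and a PDE5-domain GloSensor, read before and 20 min after 0.1 nM hNppA stimulation. Cells had 2% substrate reagent for 2 h and test compound for 30 min.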

Assay [7] concerns the target Atrial natriuretic peptide receptor 2 (Homo sapiens) (UniProt P20594). Put plainly: Natriuretic polypeptide receptor (hNpr2) antagonism - Pilot subtype selectivity assay (AID 1347050; calls by dose curve; note: potency is the fitted concentration of half-maximal effect). The gist of the method: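 Pilot selectivity screen against hNpr2: HEK293 cGMP-sensor cells are treated with LOPAC1280 compounds, then with hNppC peptide at 1 nM final. The cGMP-driven luminescence change over 20 min at room temperature is the read-out.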

Assay [8] can be described thus: NS1 protein of Zika virus - qHTS assay to identify small molecule inhibitors in human HEK 293 cells (AID 1347053). Note: series mostly up to about 46 µM; nearly all actives have a fitted effect of over 55% in size. An outline of the steps:
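HEK 293; 20 h pre-culture, 37 C/5% CO2; cpd 1 h pre-infection; ZIKV MR766, MOI = 0.5, 24 h, 37 C; TR-FRET NS1 readout (two anti-NS1 Abs); norm. to no-virus vs infected.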

Assay [9] has as its target T1, Tyrosine-protein phosphatase non-receptor type substrate 1 (Homo sapiens) + Leukocyte surface antigen CD47 (Homo sapiens) (UniProt P78324+Q08722). Description: CD47-SIRPalpha protein protein interaction - LANCE assay qHTS validation (AID 1347057; active = well fitted curve in the direction sought with a large enough effect in the signal ratio, with a control signal flat, not every such curve was filed as active; the % refers to the signal ratio; note: series mostly up to about 38 µM). The gist of the method:
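First, His-tagged CD47 and Eu-labelled anti-His antibody met the compound for 30 min; next, site-specifically biotinylated SIRPalpha was added for 30 min; finally streptavidin-APC was added before reading the TR-FRET ratio.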
(In TR-FRET formats the signal depends on donor and acceptor labels being close together.)

For assay [10], the target named is T1, Tyrosine-protein phosphatase non-receptor type substrate 1 (Homo sapiens) + Leukocyte surface antigen CD47 (Homo sapiens). Description: CD47-SIRPalpha protein protein interaction - HTRF assay qHTS validation (AID 1347058; active = well fitted curve in the direction sought with a large enough effect in the signal ratio, not every such curve was filed as active; the % refers to the signal ratio;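 note: recombinant soluble extracellular CD47 with His tag and biotinylated SIRPalpha domains; series mostly up to about 38 µM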). An outline of the steps: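 TR-FRET read (Ch1/Ch2 ratio) of soluble extracellular CD47 and Avi-biotinylated SIRPalpha domains in PBS pH 7.4 with 0.05% IGEPAL; 7-point compound titration. Sequential 30 min room-temperature steps; non-biotinylated SIRPalpha as control inhibitor.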

For assay [11] the target is unchanged. Put plainly: CD47-SIRPalpha protein protein interaction - Alpha assay qHTS validation (AID 1347059).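 Note: bead proximity luminescence from CD47 binding SIRPalpha after compound preincubation with SIRPalpha.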 An outline of the steps: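 Binding is measured by AlphaScreen proximity: Ni-NTA acceptor beads capture His-CD47, streptavidin donor beads capture biotin-SIRPalpha. Each of three additions (SIRPalpha with compound, CD47, beads) incubates 30 min at room temperature protected from light.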

The target in assay [12] is Parathyroid hormone/parathyroid hormone-related peptide receptor (Homo sapiens) (UniProt Q03431). Put plainly: qHTS for PTHR1 Agonists: Optimization Screen against the NCGC LOPAC library (AID 1347079).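 Note: GloSensor cAMP luminescence in HEK-293 GP2 cells expressing human PTHR1 with IBMX.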 The gist of the method: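 Compounds were tested across a qHTS titration. PTHR1-expressing GP2 cells report cAMP rises via GloSensor luminescence after 1 hr compound exposure at 37C with IBMX present.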

Assay [13] is described as follows: qHTS of pediatric cancer cell lines to identify multiple opportunities for drug repurposing: Primary screen for TC32 cells (AID 1347089). Note: nearly all actives have a fitted effect of over 60% in size. The gist of the method:
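qHTS, TC32, 48 h drug treatment, CellTiter-Glo luminescence as a proxy for metabolically active cells; primary top concentration 46 µM (MIPE 11-pt, NPC 8-pt); confirmatory 11-pt.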

Assay [14] in a line: qHTS of pediatric cancer cell lines to identify multiple opportunities for drug repurposing: Primary screen for DAOY cells (AID 1347090). Note: nearly all actives have a fitted effect of over 55% in size. Note: potency is the fitted concentration of half-maximal effect. An outline of the steps: (§1)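 Cell viability, CellTiter-Glo luminescence; 500-1,000 cells/well, 8- or 11-point titration, 48 h compound exposure at 37 degrees C, 5% CO2. Controls: DMSO neutral, bortezomib 2.3 µM final as positive.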
Assay [15] can be described thus: qHTS of pediatric cancer cell lines to identify multiple opportunities for drug repurposing: Primary screen for SJ-GBM2 cells (AID 1347091). Note: potency is the fitted concentration of half-maximal effect. The gist of the method: as §1
Assay [16] in a line: qHTS assay to identify small molecule inhibitors of chordoma cells - UCH-1 (AID 1259355). Note: nearly all actives have a fitted effect of over 55% in size. Note: potency is the fitted concentration of half-maximal effect; series mostly up to about 46 µM. The gist of the method:
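Seed 800 cells per well; incubate overnight at 37 C, 5% CO2. Add test compounds (15 concentrations), then the auranofin–topoisomerase-agent combination. Incubate 48hr, add CellTiter-Glo, wait 30min, read luminescence.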

Here are results for 12 compounds from PubChem BioAssay (NCATS).

Each structure is given as a SMILES string. A number with no mark means an inactive call. Results filed as inconclusive are left out. The source made the active and inactive calls. Unless noted, calls come from the whole dose curve; as a rule, active = well fitted curve in the direction sought with a large enough effect; inconclusive = small, poorly fitted or top-dose-only effect, or another doubt; inactive = no such curve, though single readings can be large; an effect the other way counts as inactive or inconclusive.

Chain of Parathyroid hormone/parathyroid hormone-related peptide receptor (Homo sapiens) (Q03431 whole entry, looked up): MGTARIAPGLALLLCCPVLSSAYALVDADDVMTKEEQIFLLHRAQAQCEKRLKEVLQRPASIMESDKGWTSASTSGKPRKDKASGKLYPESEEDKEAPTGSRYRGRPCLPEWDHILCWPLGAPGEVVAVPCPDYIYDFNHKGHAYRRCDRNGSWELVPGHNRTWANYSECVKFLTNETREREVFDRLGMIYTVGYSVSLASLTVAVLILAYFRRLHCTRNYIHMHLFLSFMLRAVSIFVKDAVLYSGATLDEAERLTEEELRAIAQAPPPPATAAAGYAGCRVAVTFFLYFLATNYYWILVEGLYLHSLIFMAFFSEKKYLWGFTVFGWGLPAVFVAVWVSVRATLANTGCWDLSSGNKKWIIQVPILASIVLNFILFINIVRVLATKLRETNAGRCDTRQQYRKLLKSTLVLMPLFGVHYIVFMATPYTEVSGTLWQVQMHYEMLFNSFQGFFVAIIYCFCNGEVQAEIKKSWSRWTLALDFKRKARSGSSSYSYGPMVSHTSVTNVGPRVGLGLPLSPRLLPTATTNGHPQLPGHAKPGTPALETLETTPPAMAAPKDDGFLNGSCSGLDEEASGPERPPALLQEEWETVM
Chain of Atrial natriuretic peptide receptor 2 (Homo sapiens) (P20594 whole entry, looked up): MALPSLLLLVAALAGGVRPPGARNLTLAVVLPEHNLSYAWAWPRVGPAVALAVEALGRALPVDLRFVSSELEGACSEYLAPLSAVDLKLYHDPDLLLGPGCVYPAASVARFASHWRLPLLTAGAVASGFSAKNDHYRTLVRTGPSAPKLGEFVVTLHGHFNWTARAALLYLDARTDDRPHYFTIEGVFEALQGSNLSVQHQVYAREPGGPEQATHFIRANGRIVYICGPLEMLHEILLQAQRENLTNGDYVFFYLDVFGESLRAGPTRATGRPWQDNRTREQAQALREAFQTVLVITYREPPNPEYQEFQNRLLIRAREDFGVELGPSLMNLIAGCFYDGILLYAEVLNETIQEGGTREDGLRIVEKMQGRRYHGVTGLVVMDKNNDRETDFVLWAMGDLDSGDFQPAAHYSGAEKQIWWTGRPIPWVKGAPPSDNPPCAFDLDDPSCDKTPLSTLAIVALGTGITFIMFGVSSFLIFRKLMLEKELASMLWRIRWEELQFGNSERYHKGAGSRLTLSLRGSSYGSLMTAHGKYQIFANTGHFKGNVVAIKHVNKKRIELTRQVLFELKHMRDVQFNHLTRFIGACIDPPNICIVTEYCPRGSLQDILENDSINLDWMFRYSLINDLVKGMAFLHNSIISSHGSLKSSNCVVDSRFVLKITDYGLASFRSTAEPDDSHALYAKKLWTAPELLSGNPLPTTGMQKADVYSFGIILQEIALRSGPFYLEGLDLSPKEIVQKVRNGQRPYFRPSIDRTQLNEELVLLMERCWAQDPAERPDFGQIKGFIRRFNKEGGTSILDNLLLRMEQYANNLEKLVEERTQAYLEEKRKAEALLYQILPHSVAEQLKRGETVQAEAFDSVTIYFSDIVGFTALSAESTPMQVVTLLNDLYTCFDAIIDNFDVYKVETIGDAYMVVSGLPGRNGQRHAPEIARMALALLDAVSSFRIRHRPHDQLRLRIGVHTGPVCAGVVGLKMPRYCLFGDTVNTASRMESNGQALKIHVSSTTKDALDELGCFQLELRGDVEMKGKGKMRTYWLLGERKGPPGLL
Chain of Atrial natriuretic peptide receptor 1 (Homo sapiens) (P16066 whole entry, looked up): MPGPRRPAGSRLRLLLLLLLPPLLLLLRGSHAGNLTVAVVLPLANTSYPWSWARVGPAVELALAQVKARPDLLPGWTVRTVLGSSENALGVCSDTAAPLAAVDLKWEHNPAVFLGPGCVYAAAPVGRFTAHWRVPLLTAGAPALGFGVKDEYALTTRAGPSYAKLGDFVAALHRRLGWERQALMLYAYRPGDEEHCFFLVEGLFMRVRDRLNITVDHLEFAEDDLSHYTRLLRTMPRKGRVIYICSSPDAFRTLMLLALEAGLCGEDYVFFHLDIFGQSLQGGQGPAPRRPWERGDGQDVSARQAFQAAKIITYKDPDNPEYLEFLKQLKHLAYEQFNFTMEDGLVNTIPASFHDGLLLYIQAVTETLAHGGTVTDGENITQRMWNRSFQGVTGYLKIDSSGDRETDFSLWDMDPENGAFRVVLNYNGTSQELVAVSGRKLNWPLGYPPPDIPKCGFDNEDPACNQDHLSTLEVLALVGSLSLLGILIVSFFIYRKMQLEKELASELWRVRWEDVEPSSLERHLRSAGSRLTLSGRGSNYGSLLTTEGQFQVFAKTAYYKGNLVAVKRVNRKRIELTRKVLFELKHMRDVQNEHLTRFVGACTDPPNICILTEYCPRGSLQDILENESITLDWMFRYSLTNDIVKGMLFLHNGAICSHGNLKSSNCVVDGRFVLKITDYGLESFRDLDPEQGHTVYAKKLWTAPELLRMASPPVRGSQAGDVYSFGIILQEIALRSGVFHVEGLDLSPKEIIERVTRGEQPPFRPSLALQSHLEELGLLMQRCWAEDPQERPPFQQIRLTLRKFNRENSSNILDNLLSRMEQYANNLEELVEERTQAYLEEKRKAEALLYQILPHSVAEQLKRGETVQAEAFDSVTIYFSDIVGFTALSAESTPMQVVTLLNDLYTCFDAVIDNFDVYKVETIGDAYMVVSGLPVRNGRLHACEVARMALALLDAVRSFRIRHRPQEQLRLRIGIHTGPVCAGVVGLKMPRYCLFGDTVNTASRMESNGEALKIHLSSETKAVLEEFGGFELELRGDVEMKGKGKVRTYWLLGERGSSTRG
T1 sequence (P78324 whole entry, looked up): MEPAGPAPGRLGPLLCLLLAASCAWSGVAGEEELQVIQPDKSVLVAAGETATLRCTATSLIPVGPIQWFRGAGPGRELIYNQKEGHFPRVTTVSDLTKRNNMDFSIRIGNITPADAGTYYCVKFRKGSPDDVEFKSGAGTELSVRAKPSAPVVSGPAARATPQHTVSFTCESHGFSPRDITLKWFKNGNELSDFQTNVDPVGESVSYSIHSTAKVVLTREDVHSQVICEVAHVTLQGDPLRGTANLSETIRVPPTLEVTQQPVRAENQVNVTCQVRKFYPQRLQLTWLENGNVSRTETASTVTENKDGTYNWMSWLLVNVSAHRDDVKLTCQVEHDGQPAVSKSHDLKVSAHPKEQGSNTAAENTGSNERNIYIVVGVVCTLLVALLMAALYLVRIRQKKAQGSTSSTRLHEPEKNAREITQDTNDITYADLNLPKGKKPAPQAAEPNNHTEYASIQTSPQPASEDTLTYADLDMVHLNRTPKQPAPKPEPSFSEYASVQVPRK
T1 sequence (Q08722 whole entry, looked up): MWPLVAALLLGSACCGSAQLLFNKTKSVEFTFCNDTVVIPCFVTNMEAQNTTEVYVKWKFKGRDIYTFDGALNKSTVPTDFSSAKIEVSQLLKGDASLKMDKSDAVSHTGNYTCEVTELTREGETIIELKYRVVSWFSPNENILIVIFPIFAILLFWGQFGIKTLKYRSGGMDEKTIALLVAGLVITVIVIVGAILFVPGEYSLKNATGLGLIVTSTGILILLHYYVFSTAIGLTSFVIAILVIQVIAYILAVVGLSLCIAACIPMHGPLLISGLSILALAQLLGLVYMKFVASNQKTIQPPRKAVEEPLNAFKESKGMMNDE

As to `NC/C=C/C(=O)O`, the result in [1], in assay [2], in [8], in assay [9], in [10] and in [12] was inactive. Moreover, the Potency entry in assay [3], in [4], in [5], in [6], in [7] and in [11] was “inactive” in each case. The Potency entry in [13], in assay [14] and in assay [15] was “inactive” each time.

For the compound `N[C@@H](COP(=O)(O)O)C(=O)O`, the compound was classed as inactive in [1], in [2], in assay [8], in assay [9] and in [10]. Also, the Potency result in assay [3], in [4], in assay [5], in [6], in assay [7] and in assay [11] was “inactive” in each case. Besides, the Potency result in [13], in assay [14] and in assay [15] was “inactive” throughout.

For the compound `CC(C)COCC(CN(Cc1ccccc1)c1ccccc1)N1CCCC1` (stereo not given), the compound was called inactive in assay [1], in assay [2], in assay [8] and in assay [12]. For the same compound, the Potency result in assay [16], in assay [3], in assay [5], in [6], in [7] and in [11] was “inactive” each time.

`Fc1ccc(C(c2ccc(F)cc2)N2CCN(C/C=C/c3ccccc3)CC2)cc1`: the result in [1], in assay [2], in assay [8], in [9] and in assay [10] was inactive. Further, the Potency entry in assay [16], in assay [5], in assay [6], in assay [7], in assay [11] and in assay [13] was “inactive” throughout. For the same compound, in assay [14], the Potency entry was “inactive”.

For `CCn1ccnc1CC1COc2ccccc2O1` (stereo not given), the call in [1], in assay [2], in assay [8], in assay [9], in assay [10] and in assay [12] was inactive. Also, the Potency result in assay [3], in assay [4], in [5], in assay [6], in assay [7] and in assay [11] was “inactive” throughout. In addition, the Potency entry in assay [13], in assay [14] and in assay [15] was “inactive” each time.

`CN(C)CCCN1c2ccccc2Sc2ccccc21`: the compound was called inactive in [1], in assay [2], in [8], in assay [9], in [10] and in [12]. In addition, the Potency entry in assay [16], in assay [3], in assay [5], in assay [6], in assay [11] and in assay [14] was “inactive” each time.

As for `C[n+]1cc2c3c(ccc2c2ccc4cc5c(cc4c21)OCO5)OCO3`, the compound was called inactive in assay [1], in [2] and in assay [12]. Also, the Potency is 12600 nM (active) in [16]; 13000 nM (active) in assay [3]; 2070 nM (active) in assay [5]; 4780 nM (active) in assay [6]; 2610 nM (active) in assay [7]; 2310 nM (active) in assay [14]. Also, in assay [15], the Potency was 1160 nM (active).

`NC(N)=NC(=O)Cc1c(Cl)cccc1Cl`: the compound was classed as inactive in assay [1], in assay [2], in [8], in [10] and in assay [12]. The Potency result in assay [16], in assay [3], in assay [5], in assay [6], in assay [7] and in [11] was “inactive” in each case. For the same compound, the Potency entry in [14] and in assay [15] was “inactive” throughout.

For the compound `O=C(O)CCCCCCCC(=O)O`, the compound was classed as inactive in assay [1], in [2], in [8], in assay [9], in assay [10] and in [12]. Also, the Potency result in [3], in [4], in [5], in assay [6], in assay [7] and in [11] was “inactive” throughout. The Potency entry in assay [13], in assay [14] and in assay [15] was “inactive” each time.

As to `OCCN1CCN(CCCN2c3ccccc3C=Cc3ccccc32)CC1`, the compound was called inactive in [1], in [2], in assay [8], in [9], in assay [10] and in assay [12]. Besides, the Potency entry in assay [16], in assay [5], in assay [6], in assay [11], in [14] and in [15] was “inactive” each time.

With `CCCN(CCC)CCc1cccc2c1CC(=O)N2`, the call in assay [1], in assay [2], in [8], in assay [9] and in [10] was inactive. The Potency result in [3], in assay [4], in [5], in assay [6], in assay [7] and in [11] was “inactive” throughout. Also, the Potency entry in [13], in assay [14] and in assay [15] was “inactive” each time.

Take `O=C(CCCN1CCC(O)(c2cccc(C(F)(F)F)c2)CC1)c1ccc(F)cc1`: the compound was classed as inactive in assay [1], in assay [2], in [8], in [9], in [10] and in assay [12]. The Potency entry in assay [16], in [3], in [6], in assay [7], in assay [11] and in assay [13] was “inactive” each time. The Potency entry in assay [14] was “inactive”.
